Compounds with a hit are over-represented: about 4% of the library has one in this group of screens.
Beta apoptosis – inhibitors of cytokine-induced beta cell apoptosis, primary screen, luminescence; INS-1E cytokine-induced death, ATP luminescence, 48 h; percent of positive-control rescue, neutral wells zero; protection from apoptosis, % (concentration not given with the values); 0.8% of 300,000 active; AID 435005, 2010;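 active means Every replicate reaches about 75%, or at least half do and their mean reaches it too, limit read from the data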;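 further: 0% = cytokine-treated negative control wells and 100% = positive control rescue; higher means more ATP so stronger rescue from cytokine killing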
697 NFkB inh – inhibitors of PMA/ionomycin-induced NF-kB reporter, 697 cells, primary screen, B-cell NF-kB inhibitor project, cell-based, luminescence, uHTS; 697 B-cell NF-kB luciferase reporter, 16 h; inhibition, % at 4 µM; 0.33% of 330,000 active; AID 435022, 2010; in the data active means inhibition above about 35%
Gli-Sufu block – Gli-Sufu pathway antagonists, primary screen, luciferase luminescence, Sufu-KO-LIGHT cells, uHTS | Sufu-KO-LIGHT fibroblasts, Gli luciferase reporter luminescence | inhibition, % at 5 µM | 0.74% of 340,000 active | AID 588413, 2011;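 active means inhibition above about 55%, limit read from the data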;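 further: 0% = DMSO-treated cells and 100% = wells with medium but no cells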
Jurkat NFkB inh – inhibitors of induced NF-kB luciferase reporter, primary screen, TCR NF-kB activation inhibitor project, cell-based, luminescence, uHTS; inhibition, % at 4 µM; Jurkat, PMA/ionomycin-induced NF-kB luciferase reporter; 0.53% of 330,000 active; in the data active means inhibition above about 50%
Mdm2 MdmX PPI – inhibitors of human Mdm2-MdmX association, primary screen, cell-based, luminescence, split luciferase, SaOS-2, uHTS; Protein Mdm4 (Homo sapiens) + E3 ubiquitin-protein ligase Mdm2 (Homo sapiens), …; SaOS-2 split-luciferase Mdm2/MdmX complementation; inhibition, % at 8 µM; 3% of 330,000 active; AID 485346, 2010;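 active means inhibition of at least 50% at 8 µM in the primary screen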
Target sequence (O15151 whole entry, looked up): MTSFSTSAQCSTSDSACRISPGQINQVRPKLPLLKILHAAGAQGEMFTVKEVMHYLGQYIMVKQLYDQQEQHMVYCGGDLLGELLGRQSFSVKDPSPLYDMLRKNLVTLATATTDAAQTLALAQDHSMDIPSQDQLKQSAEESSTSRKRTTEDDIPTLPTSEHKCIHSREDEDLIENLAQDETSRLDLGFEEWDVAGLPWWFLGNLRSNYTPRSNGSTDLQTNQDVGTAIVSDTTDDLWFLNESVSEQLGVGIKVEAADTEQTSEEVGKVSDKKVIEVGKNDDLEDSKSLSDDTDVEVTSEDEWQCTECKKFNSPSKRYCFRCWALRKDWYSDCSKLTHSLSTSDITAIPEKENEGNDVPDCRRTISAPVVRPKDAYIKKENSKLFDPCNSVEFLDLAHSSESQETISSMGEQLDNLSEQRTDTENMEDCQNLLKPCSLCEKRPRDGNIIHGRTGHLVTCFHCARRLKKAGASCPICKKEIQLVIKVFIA
Target sequence (Q00987 whole entry, looked up): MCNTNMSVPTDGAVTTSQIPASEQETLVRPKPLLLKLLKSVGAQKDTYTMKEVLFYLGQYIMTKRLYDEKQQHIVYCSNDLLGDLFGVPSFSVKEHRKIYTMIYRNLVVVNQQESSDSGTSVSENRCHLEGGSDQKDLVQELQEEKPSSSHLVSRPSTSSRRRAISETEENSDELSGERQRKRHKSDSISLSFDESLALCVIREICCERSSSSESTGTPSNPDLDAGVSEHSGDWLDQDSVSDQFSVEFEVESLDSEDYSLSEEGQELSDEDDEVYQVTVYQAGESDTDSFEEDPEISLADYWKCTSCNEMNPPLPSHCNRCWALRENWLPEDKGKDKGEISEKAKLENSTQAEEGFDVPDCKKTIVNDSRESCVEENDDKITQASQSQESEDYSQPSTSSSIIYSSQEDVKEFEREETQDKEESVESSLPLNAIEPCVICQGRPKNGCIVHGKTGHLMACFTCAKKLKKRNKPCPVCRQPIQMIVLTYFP
Mdm2-MdmX conf – Mdm2-MdmX complex disruptors, retested hits, confirmation, luminescence, single concentration. shares compounds with Mdm2 MdmX PPI. Mdm2-MdmX binding, luminescent assay. inhibition, % at 8 µM. 55% of 10,000 active; in the data active means inhibition above about 40%
Full FLuc ctr – full-length luciferase signal inhibition, confirmation, counter-screen for Mdm2/MdmX interaction inhibitor project, cell-based, single concentration, SaOS-2; shares compounds with Mdm2 MdmX PPI; SaOS-2 full-length luciferase counterscreen, luminescence; inhibition, % at 8 µM; 77% of 6,200 active; AID 504607, 2011;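 active means mean inhibition at 8 µM reaching about 37%, which flags the compound as non-specific, limit read from the data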;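 further: p53-null SaOS-2 cells with luciferase driven by a doxycycline-inducible promoter; compound on cells about two nights before reading with doxycycline added after day one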
The depositor's hits bear a star; . = not tested or not shown.

SMILES	Beta apoptosis	697 NFkB inh	Gli-Sufu block	Jurkat NFkB inh	Mdm2 MdmX PPI	Mdm2-MdmX conf	Full FLuc ctr
C=CCNC(=O)C1CC(=O)N(c2ccc(OCC(=O)Nc3ccc(Cl)c(C(F)(F)F)c3)cc2)C1 (centres undefined)	.	0.6	10.5	19.3	78.3*	11.9	.
O=C(Cc1ccc(-c2ccccc2)cc1)Nc1ccccn1	7.7	-0.8	-61.4	-6.1	68.5*	55.1*	62.1*
CNC1(C(N)=O)CCNCC1	-4.7	-3.0	-10.3	6.8	-26.0	.	.
N=c1n(CCN2CCOCC2)c2ccccc2n1CC(=O)c1ccc(Cl)c(Cl)c1	16.5	-1.1	11.9	-0.3	-17.7	.	.
O=C(COC(=O)CCC(=O)c1ccc(F)cc1)Nc1ccc2[nH]c(=O)[nH]c2c1	-11.1	-7.1	-20.7	-7.7	11.2	.	.
O=C(NCCN1CCCC1)c1ccc(Cn2c(=S)[nH]c3cc4c(cc3c2=O)OCO4)cc1	1.7	12.5	13.1	-25.6	-3.0	.	.
O=c1[nH]c(=O)n(CCc2ccc(F)cc2)c(O)c1C=NCc1ccc2c(c1)OCO2	-3.2	0.5	.	0.6	80.0*	5.5	.
CCCNC(=O)COC(=O)c1ccccc1C(=O)c1ccc(Cl)c([N+](=O)[O-])c1	-13.3	-0.9	-4.3	0.9	97.5*	88.2*	51.7*
COc1ccc(NC(=O)Nc2ccc(F)c(F)c2)c(OC)c1	-3.7	-11.0	-12.8	-14.4	-13.5	.	.
Cn1c(Cc2csc(N)n2)nnc1SCC(=O)NC1CCCCC1	.	-5.0	2.3	1.5	2.7	.	.
Cc1ccccc1C(=O)c1cccn1CC(=O)NCCN1CCN(c2cccc(C)c2C)CC1	10.7	-8.2	-34.5	9.6	79.1*	48.1*	58.7*
CCc1cc2cc3c(cc2nc1SCC(=O)Nc1nccs1)OCO3	17.4	-13.2	0.2	-15.0	70.9*	19.9	.
CN1CCN(C2Cc3cc(F)ccc3Sc3ccc(Cl)cc32)CC1 (centres undefined)	12.8	8.9	5.8	5.1	44.6	.	.
N#Cc1cc(-c2ccccc2)oc1/N=C/c1ccccc1O	0.1	-22.9	-0.3	-3.4	52.9*	57.2*	105.4*
CN(C)S(=O)(=O)c1ccc(NC(=S)NC(=O)C2CCC2)cc1	0.0	-16.0	-3.6	-0.7	25.6	.	.
COc1cc(NC(=O)c2cccc3c2C(=O)N(C2CCCCC2)C3)cc(OC)c1OC	7.6	13.8	37.3	9.2	78.0*	42.9*	61.4*
O=C(Nc1cccc(-c2cnc3ccccc3n2)c1)c1cccc(NC(=O)c2ccco2)c1	13.1	-13.6	-20.9	29.6	68.0*	64.8*	88.3*
COc1ccc(Nc2nc(N)c(C(=O)c3ccc(F)cc3)s2)cc1	3.3	-21.0	0.8	23.0	50.5*	52.1*	81.2*
Clc1ccc(CSc2nnc(-c3ccncc3)s2)cc1	-5.5	6.4	-2.4	4.9	15.6	.	.
O=C1Nc2ccccc2/C1=C/c1ccccc1F	2.7	-5.6	-13.1	-5.6	17.3	.	.
N#C/C(=N\Nc1cccc(C(F)(F)F)c1)C(=O)c1ccsc1	47.1	-50.2	31.2	-14.9	78.1*	63.2*	66.7*
COCCN(C(=O)c1snc(C(N)=O)c1N)C(C(=O)NC1CCCCC1)c1ccc(OC)c(OC)c1 (centres undefined)	-4.2	-63.8	3.3	-82.0	-19.9	.	.
O=C(CN1C(=O)/C(=C\c2cccc(Cl)c2)Oc2ccccc21)N1CCN(c2ccccn2)CC1	0.3	4.1	.	-6.2	64.6*	12.8	.
CN1CCN(C2Cc3ccc(F)cc3Sc3cc(F)c(Cl)cc32)CC1 (centres undefined)	.	-29.8	5.3	-13.8	64.7*	40.7*	56.5*
NC(=O)Cn1c(=O)n(CCc2ccccc2)c(=O)c2c3c(sc21)CCCC3	-3.5	7.7	7.5	-3.1	58.3*	1.4	.
SMILES	Beta apoptosis	697 NFkB inh	Gli-Sufu block	Jurkat NFkB inh	Mdm2 MdmX PPI	Mdm2-MdmX conf	Full FLuc ctr
CN(C)CCCNc1ncnc2c1c(-c1ccccc1)cn2-c1ccccc1	2.2	-17.4	26.2	5.0	61.3*	42.4*	89.3*
CCC1CCCCN1S(=O)(=O)c1ccc(C(=O)Nc2nnc(-c3ccccc3Cl)o2)cc1 (centres undefined)	13.3	-44.3	16.0	-0.3	62.6*	15.9	.
O=S(=O)(c1ccccc1)c1nnn2c1nc(NC1CCN(Cc3ccccc3)CC1)c1ccccc12	24.2	-9.8	40.1	10.7	53.8*	33.4	.
CC1(C)Cc2c(c(N3CCOCC3)nc3sc4c(NCC5CCCO5)nnnc4c23)CS1 (centres undefined)	-3.3	4.9	-2.9	-3.3	70.4*	51.8*	69.2*
Cc1ccc(NC(=O)c2cccc(S(=O)(=O)N3CCc4ccccc4C3)c2)nc1	-4.6	-33.1	-1.8	-16.2	-2.6	.	.
COc1ccc(CNC(=O)COC(=O)CC(NC(N)=O)c2ccc(Cl)cc2)cc1OC (centres undefined)	.	16.8	-1.6	3.9	-5.6	.	.
CCn1c(CC(=O)Nc2cccc(OC)c2)nnc1SCC(=O)Nc1nccs1	-1.4	18.8	2.7	8.8	57.1*	53.7*	58.7*
COc1ccc(N(C(=O)c2ccncc2)S(=O)(=O)c2ccc3c4c(cccc24)C(=O)N3C)cc1	-5.1	9.0	14.2	15.6	31.9	.	.
CN(C)S(=O)(=O)c1cccc(-c2csc(N/N=C/c3ccco3)n2)c1	1.3	-3.5	-8.6	-6.3	-3.9	.	.
Cc1cccc(C)c1NC(=O)COC(=O)COc1ccc2c(C)cc(=O)oc2c1	-3.2	-50.7	-8.7	26.3	-16.6	.	.
Cc1cc2ncn(S(=O)(=O)c3ccc(S(=O)(=O)N4CCOCC4)cc3)c2cc1C	-3.9	7.2	5.8	-11.1	-9.3	.	.
CCOC(=O)c1c(C)[nH]c(C(=O)CSc2nnc(-c3ccncc3)n2CC)c1C	-2.6	-15.2	3.8	-11.0	33.6	.	.
Cc1cc(C)c2ccc3c(C)c(C)nc3c2[nH]1	-3.5	-20.0	6.7	26.9	69.9*	42.2*	45.5*
O=C(CCNC(=O)Cn1ccc2ccccc2c1=O)NCc1ccccn1	-4.2	3.4	-4.6	-4.1	-23.6	.	.
